ssDAF-12 act: S. stercoralis DAF-12 activation, primary screen; activation, % at 6.8 µM; 370,000 tested, 1% active; AID 652126; HEK293 ssDAF-12/GRIP1 lit1-tk-luc reporter, luminescence; % of 3 µM dafachronic acid response;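 active means activation above the mean over all tested compounds plus 3 SD, cut at about 0.9% in these data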;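 further: 0% = DMSO-only wells and 100% = 3 µM delta7-dafachronic acid wells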
DAX1 inh-1: inhibits human nuclear receptor DAX1 | P51843 | HEK293 Gal4-DAX1 luciferase reporter, luminescence | inhibition, % at 6.75 µM | 340,000 tested, 0.99% active | AID 504766;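 active means inhibition above the mean over all tested compounds plus 3 SD, cut at about 4.2% in these data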;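 further: 0% = DAX1-transfected cells with DMSO and 100% = empty-vector control cells with DMSO; inhibition shows as a rise in luminescence from relieved DAX1 repression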
Target sequence (P51843 207-470 limits assumed): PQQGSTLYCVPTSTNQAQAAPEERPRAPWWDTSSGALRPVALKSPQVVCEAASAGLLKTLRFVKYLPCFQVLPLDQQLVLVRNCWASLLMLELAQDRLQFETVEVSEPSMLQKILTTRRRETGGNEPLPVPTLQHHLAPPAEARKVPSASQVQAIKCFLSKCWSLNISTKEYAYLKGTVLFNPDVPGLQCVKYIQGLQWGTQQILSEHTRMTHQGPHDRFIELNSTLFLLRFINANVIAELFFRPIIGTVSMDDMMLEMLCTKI
hgDAF12 agonist: activates the H. glycines DAF-12 receptor ligand-binding domain. 370,000 tested, 1.8% active. AID 687014. HEK293 GAL4-hgDAF12 UAS-luciferase reporter, agonist luminescence; normalized to butyrate control. activation, % at 6.8 µM;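 active means activation above a cutoff set at the mean of all screened compounds plus 3 SD, cut at about 10% in these data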;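 further: 0% = DMSO wells and 100% = sodium butyrate wells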
hcDAF-12 act: activators of H. contortus DAF-12 nuclear receptor | 370,000 tested, 1.4% active | activation, % at 6.8 µM | HEK293 hcDAF-12 lit1-tk-luc reporter, luminescence; 0% DMSO, 100% Δ7-dafachronic acid;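 active means activation above the mean of all tested compounds plus 3 SD, cut at about 5.5% in these data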;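 further: 100% = response to 3 µM Δ7-dafachronic acid high control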
SMARCA2 activ: increases SMARCA2 function in MMTV reporter cells; AID 652017; activation, % at 9.1 µM; 370,000 tested, 1% active; MG213 cells, MMTV-luciferase reporter, dexamethasone, overnight; in the data active means activation above about 7.8%;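 further: 0% = vehicle wells and 100% = reference activator wells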
DAX1 inh-2: blocks DAX1 repression of SF-1 activated StAR promoter; HEK293T StAR-luciferase reporter, SF-1/DAX-1 repression relief; inhibition, % at 6.8 µM; 370,000 tested, 1.1% active; AID 652010;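 active means inhibition above the mean over all tested compounds plus 3 SD, cut at about 3.6% in these data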;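 further: 0% = DAX-1 cells with DMSO and 100% = cells lacking DAX-1 with DMSO; higher inhibition means more luminescence from relief of DAX-1 repression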
SMARCA2 act conf: SMARCA2 activation, confirmation screen; shares compounds with SMARCA2 activ; MG213 cells, MMTV-luciferase with dexamethasone, luminescence, overnight; MG213 cells expressing E1A, Rb sequestered; DMSO wells 0%, reference activator 100%; activation, % at 9.1 µM; 3,500 tested, 30% active;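 active means activation above its plate's cutoff, the mean activation of tested wells plus 3 SD, cut at about 7.9% in these data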
GAL4-VP16 Luc: counter-screen for SMARCA2 activators: GAL4-VP16 luciferase reporter activation; 3,500 tested, 41% active; HEK293 GAL4-VP16 pG5luc reporter, luciferase luminescence; scaled: DMSO wells 0%, SAHA wells 100%; activation, % at 9.1 µM; shares compounds with SMARCA2 activ;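 active means activation above the solvent-only control well mean plus 3 SD, averaged across control plates, cut at about 5.2% in these data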
* marks the source's active call; other numbers are inactive results. Rows were chosen to be rich in hits. Some 4.8% of all compounds tested hit in one or more screens of this group.

For CC1(C(=O)Nc2ccc3ccccc3c2)CCC(=O)N1CC(F)(F)F (stereo unspecified) the results were ssDAF-12 act -1, hgDAF12 agonist 1, hcDAF-12 act 1, SMARCA2 activ -3 and DAX1 inh-2 0.
COc1cc(/C=C2\COC/C(=C\c3ccc(O)c(OC)c3)C2=O)ccc1O was read as ssDAF-12 act -2, DAX1 inh-1 -6, hgDAF12 agonist -10, hcDAF-12 act -3, SMARCA2 activ 13*, DAX1 inh-2 -2, SMARCA2 act conf 4 and GAL4-VP16 Luc -1.
COc1cccc(NC(=O)COc2ccc(Br)c(C)c2)c1 was read as ssDAF-12 act 0, DAX1 inh-1 2, hgDAF12 agonist 4, hcDAF-12 act -1, SMARCA2 activ 9.9*, DAX1 inh-2 1, SMARCA2 act conf 7 and GAL4-VP16 Luc 4.
`CCC(=NCc1ccccc1)c1c(C(F)(F)F)[nH]n(-c2nc3ccccc3s2)c1=O` gave ssDAF-12 act -1, DAX1 inh-1 -1, hgDAF12 agonist 4, hcDAF-12 act 0, SMARCA2 activ 2 and DAX1 inh-2 1.
O=C(O)c1ccc(-c2ccccc2Cl)o1 was read as ssDAF-12 act -1, DAX1 inh-1 2, hgDAF12 agonist -3, hcDAF-12 act -1, SMARCA2 activ 1 and DAX1 inh-2 -1.
For COc1ccc(C(=O)NCC(=O)N2CCN(c3ncccn3)CC2)cc1OC the results were ssDAF-12 act -1, DAX1 inh-1 1, hgDAF12 agonist 2, hcDAF-12 act -2, SMARCA2 activ 8.0*, DAX1 inh-2 0, SMARCA2 act conf 4 and GAL4-VP16 Luc -1.
O=C(Nc1ccc(F)cc1)C(c1ccccc1)N1CCN(c2ccncc2)CC1 (stereo unspecified) was read as ssDAF-12 act -1, hgDAF12 agonist -2, hcDAF-12 act -1, SMARCA2 activ 8.3*, DAX1 inh-2 0, SMARCA2 act conf 2 and GAL4-VP16 Luc 0.
O=C(CNCc1cccc2ccccc12)Nc1ccccc1[N+](=O)[O-] was read as ssDAF-12 act 1, DAX1 inh-1 -1, hgDAF12 agonist 5, hcDAF-12 act 1, SMARCA2 activ 9.7*, DAX1 inh-2 1, SMARCA2 act conf -2 and GAL4-VP16 Luc 0.
For Cc1cc2nc(-c3ccc(SCC(=O)N4CCN(C(=O)c5ccco5)CC4)nc3)[nH]c2cc1C the results were ssDAF-12 act -1, DAX1 inh-1 -2, hgDAF12 agonist 7, hcDAF-12 act 3, SMARCA2 activ 10*, DAX1 inh-2 0, SMARCA2 act conf 9.2* and GAL4-VP16 Luc 8.8*.
`Cc1nc2ccc(NC(=O)COc3ccccc3C)cc2s1` gave ssDAF-12 act -1, DAX1 inh-1 1, hgDAF12 agonist 1, hcDAF-12 act -1, SMARCA2 activ 3 and DAX1 inh-2 0.
COc1ccc(NC(=O)c2ccc(-c3ccc(C(C)=O)cc3)o2)cn1 was read as ssDAF-12 act -1, DAX1 inh-1 1, hgDAF12 agonist 2, hcDAF-12 act 0, SMARCA2 activ 12*, DAX1 inh-2 0, SMARCA2 act conf 0 and GAL4-VP16 Luc 4.
Screening CN(C)c1ccc(C(=O)/C=C/c2ccccc2)cc1 returned ssDAF-12 act -1, DAX1 inh-1 2, hgDAF12 agonist 10, hcDAF-12 act 1, SMARCA2 activ 10*, DAX1 inh-2 2, SMARCA2 act conf 8.6* and GAL4-VP16 Luc 14*.
Screening O=C(CNC(=O)c1ccccc1)NCCc1nc2ccccc2[nH]1 returned ssDAF-12 act -1, DAX1 inh-1 1, hgDAF12 agonist 0, hcDAF-12 act -1, SMARCA2 activ 0 and DAX1 inh-2 0.
`Cc1cc(C)n2nc3ccccc3c2n1` gave ssDAF-12 act 0, DAX1 inh-1 -1, hgDAF12 agonist 0, hcDAF-12 act 3, SMARCA2 activ -1 and DAX1 inh-2 0.
Screening CCOc1ccc(/C=C2\SC(N3CCc4ccccc4C3)=NC2=O)cc1 returned ssDAF-12 act -1, DAX1 inh-1 0, hgDAF12 agonist 3, hcDAF-12 act 0, SMARCA2 activ 9.0*, DAX1 inh-2 0, SMARCA2 act conf -1 and GAL4-VP16 Luc 1.
For CCCCn1c(C)csc1=Nc1cccnc1 the results were ssDAF-12 act -1, DAX1 inh-1 0, hgDAF12 agonist -2, hcDAF-12 act -1, SMARCA2 activ -3 and DAX1 inh-2 0.
For CCN(CC)C(=O)CSc1nc(N)c2c3c(sc2n1)CC(C)CC3 (stereo unspecified) the results were ssDAF-12 act -2, DAX1 inh-1 -1, hgDAF12 agonist 0, hcDAF-12 act 0, SMARCA2 activ 8.3*, DAX1 inh-2 0, SMARCA2 act conf 4 and GAL4-VP16 Luc 8.1*.
Screening Cc1csc(=O)n1CC(=O)Nc1ccc(C(C)C)cc1 returned ssDAF-12 act -1, DAX1 inh-1 1, hgDAF12 agonist 9, hcDAF-12 act 2, SMARCA2 activ 8.0*, DAX1 inh-2 3, SMARCA2 act conf -1 and GAL4-VP16 Luc 5.4*.
`Nc1ccc(Nc2nc(-c3ccncc3)cs2)cc1` gave ssDAF-12 act -2, DAX1 inh-1 0, hgDAF12 agonist -1, hcDAF-12 act 0, SMARCA2 activ 13*, DAX1 inh-2 0, SMARCA2 act conf 11* and GAL4-VP16 Luc 13*.
CC(=O)Nc1sc2c(c1C#N)CCC2 was read as ssDAF-12 act -3, DAX1 inh-1 -1, hgDAF12 agonist -3, hcDAF-12 act -3, SMARCA2 activ 1 and DAX1 inh-2 -1.
`COc1ccc(C(=O)/C=C/c2ccccc2)c(O)c1` gave ssDAF-12 act -1, DAX1 inh-1 1, hgDAF12 agonist 8, hcDAF-12 act 1, SMARCA2 activ 8.2*, DAX1 inh-2 1, SMARCA2 act conf 4 and GAL4-VP16 Luc 2.
C/C(=N\Nc1nc2ccccc2[nH]1)c1ccc(Cl)s1 was read as ssDAF-12 act 1, DAX1 inh-1 0, hgDAF12 agonist 3, hcDAF-12 act 1, SMARCA2 activ 0 and DAX1 inh-2 0.
COc1ccc(Cl)cc1S(=O)(=O)N1CCN=C1c1ccccc1 was read as ssDAF-12 act -1, DAX1 inh-1 0, hgDAF12 agonist -3, hcDAF-12 act 0, SMARCA2 activ 0 and DAX1 inh-2 -1.

Screening data (PubChem)
